According to article PMC10668032, “Altered binding affinity of SIX1-Q177R correlates with enhanced WNT5A and WNT pathway effector expression in Wilms tumor”:
In all, about 33,000 sequences were measured (“e-score”: median about -0.05, highest 2% from about 0.38 on). Shown is part of a subset that was picked to be rich in the highest values.

Molecular target: T1, SIX1-Q177R homeodomain (human, UniProt Q15475 108-198, Q177R)
T1 sequence: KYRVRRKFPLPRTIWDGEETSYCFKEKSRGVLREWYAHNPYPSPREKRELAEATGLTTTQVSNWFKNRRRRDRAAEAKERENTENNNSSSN
Test: universal protein binding microarray; Universal all-10-mer PBM (8x60K, AMADID 030236), 300 nM GST-tagged protein, Alexa Fluor 488 anti-GST; buffer, salt, pH and temperature not stated (as in Berger); high values mean tight binding
Conditions: protein: ivt; tags: N-terminal GST; dsDNA, one strand shown
How it was run: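 Duplicate protein binding microarrays (universal 'all 10-mer', 8×60K format) were incubated with GST-tagged homeodomains at 300 nM final concentration. Binding was quantified as 8-mer E-scores with the Universal PBM Analysis Suite.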

Sequence	binding signal [E-score]
CACTCTCG	0.288 ± 0.0157
CCCGTGTA	0.453 ± 0.00915
ATCGAGGG	0.167 ± 0.00486
ACACACCT	0.386 ± 0.00817
CTGACACC	0.4913 ± 0.00298
CCGGTGTC	0.4894 ± 0.00404
ACGCTGGG	0.154 ± 0.0213
ACGCCGCC	0.153 ± 0.0249
ATTGGGTG	0.261 ± 0.0204
ACGCGAGT	0.162 ± 0.045
CGGTACAC	0.4352 ± 0.00226
CCTACACA	0.18 ± 0.0508
CCCTAGCA	0.17 ± 0.00574
CTCGCCCC	0.173 ± 0.0101
CACGGATG	0.155 ± 0.0314
ACCTAGGT	0.157 ± 0.0301
GTGCTCTA	0.221 ± 0.0342
AGTATACA	0.235 ± 0.0155
CTAACACC	0.478 ± 0.00653
GCACCGAA	0.156 ± 0.0137
TGAACACA	0.173 ± 0.0727
CCGGATCC	0.249 ± 0.0202
CACCTAGA	0.276 ± 0.00873

Sequence	binding signal [E-score]
GATCCCAC	0.24 ± 0.0253
CCAACAAC	0.211 ± 0.0163
ACTCTACC	0.151 ± 0.0299
GTTCTACA	0.239 ± 0.00598
ACGACACG	0.426 ± 0.0132
ACGTGCTC	0.215 ± 0.0224
CACCGACA	0.374 ± 0.0291
CACCCTGC	0.293 ± 0.0291
GCGGAGTA	0.241 ± 0.0385
ACGATGGG	0.151 ± 0.0168
AGTGTATA	0.359 ± 0.0244
CAACGCCG	0.164 ± 0.00575
ATGCACAC	0.289 ± 0.00704
GTGTGTGA	0.229 ± 0.0436
ATAGCACG	0.157 ± 0.0235
CACCGGTA	0.345 ± 0.00414
CACCCGAA	0.276 ± 0.0248
CACCACCC	0.3364 ± 0.00314
CCATACAC	0.3962 ± 0.00378
AGCGTGTA	0.419 ± 0.0156
CCATGGAA	0.156 ± 0.015
GGGGTCAA	0.253 ± 0.0228
ACACGAAT	0.31 ± 0.00916

Sequence	binding signal [E-score]
AAGTGTCC	0.332 ± 0.00652
ACAAACAC	0.379 ± 0.0204
ACCCGAAC	0.173 ± 0.0027
ACACCGCG	0.4808 ± 0.00187
ACTACTCC	0.163 ± 0.045
AGGGTACA	0.237 ± 0.00699
ACACCAGC	0.4638 ± 0.00122
AGCGGGTG	0.333 ± 0.0119
GGCGAGAC	0.168 ± 0.0212
AAAGTGTA	0.36 ± 0.0454
CCTACCCC	0.227 ± 0.00219
ACACTCTC	0.3915 ± 0.00342
GCACGACA	0.2099 ± 0.000516
GTGTCAAA	0.4527 ± 0.00139
AAGTGTCA	0.418 ± 0.0194
CCCAATAC	0.17 ± 0.00354
CTATAACA	0.228 ± 0.0138
CCGGAGTA	0.227 ± 0.00414
GAGATGTA	0.1954 ± 0.000318
CGACACGA	0.421 ± 0.0189
CCTGACAC	0.452 ± 0.00834
GGTGCAAC	0.272 ± 0.00472
ACCAAGTG	0.208 ± 0.0393

Sequence	binding signal [E-score]
CACTCGTA	0.152 ± 0.0172
GAGGACAC	0.401 ± 0.00566
ACACACGC	0.267 ± 0.0306
ATCCCCTC	0.196 ± 0.00519
ACGCCACT	0.159 ± 0.00951
ACGAGGTG	0.251 ± 0.0125
CTCGAGTA	0.164 ± 0.00196
CATTACAC	0.452 ± 0.0182
CCGGGTTA	0.2 ± 0.024
GCACACAC	0.275 ± 0.0355
AATAAACA	0.218 ± 0.0334
GCGGGTTA	0.21 ± 0.00486
ACCGACTC	0.204 ± 0.0477
ACTCCGCT	0.185 ± 0.0321
ACGACCCC	0.244 ± 0.0306
ATGTCGGG	0.199 ± 0.029
ACACCAGA	0.472 ± 0.00546
GACACAAC	0.207 ± 0.0332
ACGATAGT	0.157 ± 0.0172
GCGGTGTA	0.4849 ± 0.00132
ACACCCCT	0.4748 ± 0.00334
GTGTACGA	0.43943 ± 0.000382
AACCCGGG	0.244 ± 0.0275

Sequence	binding signal [E-score]
CGGGTGGA	0.173 ± 0.033
ACTACCCG	0.204 ± 0.0121
CAAAACAC	0.321 ± 0.0321
CGGGTCTC	0.207 ± 0.0182
CAACACCC	0.456 ± 0.00535
CACACCCC	0.402 ± 0.0285
CCTGACGC	0.161 ± 0.00552
ACTACGTG	0.21 ± 0.0113
CCCGCCCC	0.1792 ± 0.00129
AATCTGAC	0.17 ± 0.00849
ACCTAGAG	0.175 ± 0.0492
GGGGTTGA	0.2 ± 0.025
AGGACACT	0.3795 ± 0.00235
ATAAGGTG	0.217 ± 0.0216
GCACCCCA	0.257 ± 0.053
CACACATG	0.165 ± 0.0245
GTGTCAGA	0.4533 ± 0.00139
CCCCACGA	0.1526 ± 0.000735
TGACACAA	0.298 ± 0.0424
GTCGGATA	0.292 ± 0.00296
GCAGTGTA	0.415 ± 0.0107
